From PubChem
Sampled rows, rich in hits. Any-hit rate of the full collection: about 28%.
D1 mod = D1 dopamine receptor (human) allosteric modulation; P21728; HEK293 D1, CRE-luciferase, dopamine EC30 potentiation; actives deviate in either direction; B-score at 10 µM; actives 5.9% (n = 58,000); AID 641;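 active means luminescence count or its row- and column-corrected plate score outside the 99.7% band of the plate's sample wells, on either side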
Target sequence (P21728 whole entry, looked up): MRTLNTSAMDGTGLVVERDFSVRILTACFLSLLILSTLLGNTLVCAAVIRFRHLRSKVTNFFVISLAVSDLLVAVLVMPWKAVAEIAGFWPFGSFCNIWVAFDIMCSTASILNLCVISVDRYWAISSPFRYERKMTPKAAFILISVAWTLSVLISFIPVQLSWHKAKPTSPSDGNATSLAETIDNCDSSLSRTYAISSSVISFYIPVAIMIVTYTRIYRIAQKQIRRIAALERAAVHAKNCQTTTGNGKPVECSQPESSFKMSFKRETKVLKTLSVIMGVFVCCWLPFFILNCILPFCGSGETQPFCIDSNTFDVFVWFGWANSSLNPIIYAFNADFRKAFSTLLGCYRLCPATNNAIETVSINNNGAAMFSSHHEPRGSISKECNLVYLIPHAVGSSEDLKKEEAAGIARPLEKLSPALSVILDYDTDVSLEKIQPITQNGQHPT
CYP2C9 act = activators of human CYP2C9; P11712; activation factor at 5 µM; recombinant CYP2C9, luciferin-H conversion, luminescence; active compounds read high; factor 1 = untreated enzyme, 0 = blocked; actives 1.4% (n = 96,000);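 active means activation factor of 2 or more for CYP2C9 at a 5 µM dose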;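 further: 0 = sulfaphenazole-blocked wells and 1 = vehicle-only wells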
CYP2C9 inhib = human CYP2C9 inhibition | AID 777 | actives 20% (n = 96,000) | inhibition, % at 5 µM | CYP2C9 Supersomes, luciferin-H conversion, luminescence;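 active means blocking of liver enzyme CYP2C9 beyond about 50% at 5 µM, limit read from the data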
CYP2C19 inh = human CYP2C19 inhibition; P33261; actives 21% (n = 96,000); CYP2C19 Supersomes, luciferin-H EGE luminescence, 30 min; inhibition, % at 5 µM;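 active means CYP2C19 inhibition above a set limit at 5 µM in the primary screen, cut at about 50% in these data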;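 further: plate controls were negative control wells for no effect and 2.5 mM tranylcypromine positive control for full effect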
CYP2C19 activ = activators of human cytochrome P450 2C19 | recombinant CYP2C19, luciferin-H EGE luminescence; active compounds read high; 0 = fully inhibited enzyme, 1 = untreated enzyme | activation factor at 5 µM | P33261 | AID 1025 | 96,000 tested, under 10 active;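 active means activation factor of at least 2 at 5 µM in the primary screen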;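 further: 0 = wells with 2.5 mM tranylcypromine and 1 = vehicle-only wells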
hDAT+cocaine = changed human dopamine transporter uptake under cocaine IC80; Q01959; LLC-PK1 hDAT cells, [14C]-dopamine uptake with cocaine IC80; actives deviate in either direction; B-score at 10 µM; actives 1.3% (n = 110,000);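 active means Z score or B-score, a plate-position-corrected score, falls beyond the plate's 99.7% confidence bounds, in either direction; inactive means both scores lie inside the 99.7% bounds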;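 further: scored against the spread of the other compound wells on the same plate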
* hit, by the source's call.

What do the screens show for `COC(=O)c1ccc(CSc2nc3ccc(C)cc3[nH]2)o1`?
CYP2C9 act: 0.2; CYP2C9 inhib: 83*; CYP2C19 inh: 93*; CYP2C19 activ: 0.1; hDAT+cocaine: -0.53

How did CCC(=O)NCCNc1nc2cc(C)c(C)cc2cc1C#N do in these assays?
CYP2C9 act: 0.3; CYP2C9 inhib: 72*; CYP2C19 inh: 50*; CYP2C19 activ: 0.5; hDAT+cocaine: 0.11

Results for CCc1ccc(C2CC(c3ccccc3C)n3nc(N)nc3N2)cc1 (stereo not drawn) ?
D1 mod: 0.42; CYP2C9 act: 1.1; CYP2C9 inhib: -11; CYP2C19 inh: 8; CYP2C19 activ: 0.9; hDAT+cocaine: -0.29

How did Cc1ccc(C(=O)N/C(=C/c2ccc(-c3cc(C(F)(F)F)ccc3Cl)o2)C(=O)NCc2cccnc2)cc1 do in these assays?
CYP2C9 act: 0.4; CYP2C9 inhib: 58*; CYP2C19 inh: 39; CYP2C19 activ: 0.6; hDAT+cocaine: -0.19

Results for O=C(CCC(=O)N1CCN(c2ccccn2)CC1)Nc1nnc(C2CCCCC2)s1 ?
D1 mod: 0.25; CYP2C9 act: 0.9; CYP2C9 inhib: 10; CYP2C19 inh: 16; CYP2C19 activ: 0.8; hDAT+cocaine: 0.3

Results for O=C(CCCn1c(=S)[nH]c2cc3c(cc2c1=O)OCO3)N1CCN(c2ccc(F)cc2)CC1 ?
D1 mod: 0.79; CYP2C9 act: 0.3; CYP2C9 inhib: 72*; CYP2C19 inh: 1; CYP2C19 activ: 1; hDAT+cocaine: 0.21

What do the screens show for `CCOc1ccc(N2C(=O)CN=C2Nc2ccccc2F)cc1`?
CYP2C9 act: 0.9; CYP2C9 inhib: 8; CYP2C19 inh: 4; CYP2C19 activ: 1; hDAT+cocaine: 1.4

Results for O=C(c1ccc(Cl)s1)N1CCc2ccccc21 ?
D1 mod: -0.29; CYP2C9 act: 0.9; CYP2C9 inhib: 8; CYP2C19 inh: 23; CYP2C19 activ: 0.8; hDAT+cocaine: 0.057

Results for O=C(NCc1n[nH]c(=S)n1-c1ccc(F)cc1)c1ccco1 ?
D1 mod: 0.61; CYP2C9 act: 1.1; CYP2C9 inhib: -7; CYP2C19 inh: 20; CYP2C19 activ: 0.8; hDAT+cocaine: -0.051

What do the screens show for `O=S(=O)(c1cccc2nsnc12)N1CCCC1`?
D1 mod: 0.75; hDAT+cocaine: -0.78

How did CC1CN(S(=O)(=O)c2ccc(Cl)c(S(=O)(=O)N3CC(C)OC(C)C3)c2)CC(C)O1 (stereo not drawn) do in these assays?
D1 mod: -0.34; CYP2C9 act: 0.9; CYP2C9 inhib: 8; CYP2C19 inh: 8; CYP2C19 activ: 0.9; hDAT+cocaine: -1.2

Results for CCCN=C(C)c1c(-c2ccccc2)[nH]n(-c2nc3ccccc3s2)c1=O ?
CYP2C9 act: 0.8; CYP2C9 inhib: 22; CYP2C19 inh: -10; CYP2C19 activ: 1.1; hDAT+cocaine: -0.24

How did COCCOC(=O)C1=C(C)NC(=O)NC1C1CC=CCC1 (stereo not drawn) do in these assays?
D1 mod: 0.47; CYP2C9 act: 0.7; CYP2C9 inhib: 30; CYP2C19 inh: 96*; CYP2C19 activ: 0; hDAT+cocaine: -0.13

What do the screens show for `CC(C)CC(OC(=O)c1nsc(Cl)c1Cl)C(=O)NCc1cccs1` (stereo not drawn)?
hDAT+cocaine: -0.22

How did CS(=O)c1ccccc1COC(=O)Nc1ccc(Cl)cc1 (stereo not drawn) do in these assays?
CYP2C9 act: 0.5; CYP2C9 inhib: 46; CYP2C19 inh: 95*; CYP2C19 activ: 0.1; hDAT+cocaine: 0.41

What do the screens show for `Cc1cc(C(=O)OCC(=O)Nc2ccc(F)cc2F)c(C)o1`?
CYP2C9 act: 0.7; CYP2C9 inhib: 27; CYP2C19 inh: 56*; CYP2C19 activ: 0.4; hDAT+cocaine: 0.79

Results for CC(C)(C)N1CC(COc2ccccc2)OC1=O (stereo not drawn) ?
D1 mod: -0.82; CYP2C9 act: 0.8; CYP2C9 inhib: 19; CYP2C19 inh: 71*; CYP2C19 activ: 0.3; hDAT+cocaine: -8.9*

What do the screens show for `CCN(CC)S(=O)(=O)c1ccc(NC(=O)C(C)N(c2ccc(OC)cc2)S(C)(=O)=O)cc1` (stereo not drawn)?
CYP2C9 act: 0.4; CYP2C9 inhib: 56*; CYP2C19 inh: 7; CYP2C19 activ: 0.9; hDAT+cocaine: 0.3

What do the screens show for `CN(C)c1nc(NCc2ccccc2)nc(SCC(=O)Nc2ccccc2)n1`?
CYP2C9 act: 0.9; CYP2C9 inhib: 8; CYP2C19 inh: 8; CYP2C19 activ: 0.9; hDAT+cocaine: -0.88

How did Cc1c(C#N)c2ncnc(-c3ccccc3)c2n1-c1ccccc1 do in these assays?
D1 mod: 0.92; CYP2C9 act: 1.1; CYP2C9 inhib: -10; CYP2C19 inh: 16; CYP2C19 activ: 0.8; hDAT+cocaine: 0.11

How did COc1ccc(NC(=O)CSc2ccccn2)cc1 do in these assays?
hDAT+cocaine: -0.025

How did COc1cc(/C=C(/NC(=O)c2ccccc2Cl)C(=O)O)cc(OC)c1OC do in these assays?
CYP2C9 act: 1.1; CYP2C9 inhib: -7; CYP2C19 inh: -7; CYP2C19 activ: 1.1; hDAT+cocaine: -2.3

Results for O=C(CSc1nc2ccccc2o1)NCc1ccc2c(c1)OCO2 ?
D1 mod: 0.33; CYP2C9 act: 0.1; CYP2C9 inhib: 95*; CYP2C19 inh: 100*; CYP2C19 activ: 0; hDAT+cocaine: 0.6

How did COc1ccc(N(C)C(=O)c2cnc(N3CCN(c4ncccn4)CC3)c3ccccc23)cc1 do in these assays?
CYP2C9 act: 0.3; CYP2C9 inhib: 69*; CYP2C19 inh: 79*; CYP2C19 activ: 0.2

Results for CCOC(=O)C1CCN(C(c2cccs2)c2sc3nc(C)nn3c2O)CC1 (stereo not drawn) ?
D1 mod: 0.16; CYP2C9 act: 1; CYP2C9 inhib: -3; CYP2C19 inh: 65*; CYP2C19 activ: 0.3; hDAT+cocaine: 0.47

How did O=C(Nc1ccccc1)c1ccccc1OCC(O)CN1C(=O)c2ccccc2S1(=O)=O (stereo not drawn) do in these assays?
D1 mod: -1.7; CYP2C9 act: 0.2; CYP2C9 inhib: 76*; CYP2C19 inh: 63*; CYP2C19 activ: 0.4; hDAT+cocaine: -0.17

Results for CCO/N=C(/C)c1c(O)c(C)c(-c2ccccc2)n(-c2ccccc2)c1=O ?
hDAT+cocaine: 0.29

How did COCCNC(=O)CSc1nc2ccc(N3CCOCC3)cc2c(=O)n1Cc1ccc(OC)cc1 do in these assays?
CYP2C9 act: 0.2; CYP2C9 inhib: 84*; CYP2C19 inh: 49; CYP2C19 activ: 0.5; hDAT+cocaine: -0.3

How did CC(C(=O)Nc1ccc(S(=O)(=O)N2CCCC2)cc1)N1CCN(C(=O)c2ccco2)CC1 (stereo not drawn) do in these assays?
CYP2C9 act: 0.4; CYP2C9 inhib: 64*; CYP2C19 inh: 13; CYP2C19 activ: 0.9; hDAT+cocaine: 0.82

How did CCCS(=O)(=O)N1CCCC(C(=O)NCCCN2CCN(c3cccc(Cl)c3)CC2)C1 (stereo not drawn) do in these assays?
D1 mod: -1.8; CYP2C9 act: 0.9; CYP2C9 inhib: 13; CYP2C19 inh: -3; CYP2C19 activ: 1

What do the screens show for `Cc1cc(C)nc(Sc2ccc3nnc(C(F)(F)C(F)(F)C(F)(F)F)n3n2)n1`?
D1 mod: -0.0067; CYP2C9 act: 0.4; CYP2C9 inhib: 63*; CYP2C19 inh: 58*; CYP2C19 activ: 0.4; hDAT+cocaine: -0.38

How did CC(=O)OCC1O[C@@H](O[C@@H]2C[C@H]3C(C)(C)[C@H](OC(C)=O)CC[C@]3(C)[C@H]3CC[C@]45C[C@]4(CC[C@H]5[C@@H](C)C[C@@H](O)[C@H](O)C(C)(C)O)[C@@]32C)[C@H](O)[C@@H](O)[C@@H]1O (stereo partly drawn) do in these assays?
hDAT+cocaine: -1.4
